Most compounds without a hit are left out; they make up all but 6.6% or so of the library.
Bead autofluor: compound fluorescence in toxin protease inhibitor counterscreen; compound autofluorescence counterscreen, microsphere flow cytometry; active compounds read high; fluorescence intensity (concentration not given with the values); 360,000 tested, 3.1% active; AID 624483; in the data active = fluorescence intensity above about 16000; inconclusive = no clear call, values can overlap the other calls
FBA Mtb inh: Mtb fructose-bisphosphate aldolase inhibition. P9WQA3. purified M. tuberculosis FBA, fluorescence read-out. inhibition, % at 1 µM. 360,000 tested, 2.3% active. AID 588726; in the data active = inhibition above about 27%;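 note: 0% = vehicle and 100% = reference inhibitor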
Target sequence (P9WQA3 whole entry, looked up): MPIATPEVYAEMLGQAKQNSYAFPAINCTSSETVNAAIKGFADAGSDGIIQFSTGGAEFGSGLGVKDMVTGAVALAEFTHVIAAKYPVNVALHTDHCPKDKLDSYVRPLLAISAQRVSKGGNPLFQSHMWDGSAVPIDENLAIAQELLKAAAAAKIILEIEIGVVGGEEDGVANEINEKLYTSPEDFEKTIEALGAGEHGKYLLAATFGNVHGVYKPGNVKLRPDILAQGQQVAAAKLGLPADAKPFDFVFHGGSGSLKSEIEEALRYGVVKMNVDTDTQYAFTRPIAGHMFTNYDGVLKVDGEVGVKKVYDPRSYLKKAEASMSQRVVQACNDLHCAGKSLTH
BoNT A protease: blocks Botulinum neurotoxin A light chain protease; multiplex microsphere protease substrate cleavage, flow cytometry; inhibition, % at 10 µM; 360,000 tested, 0.17% active; note: plate controls were buffer without enzyme for full effect and enzyme alone for no effect
BoNT F protease: blocks Botulinum neurotoxin F light chain protease; Multiplex microsphere protease cleavage assay, flow cytometry; 360,000 tested, 0.22% active; inhibition, % at 10 µM; in the data active = inhibition above about 35%, passing the limit was not always enough; inconclusive = no clear call, values can overlap the other calls; note: plate controls were buffer without enzyme for full effect and enzyme alone for no effect
GDH-TPI inh: GDH-TPI coupled enzyme inhibition counter-screen; inhibition, % at 4.8 µM; AID 588335; GDH-TPI coupled enzyme counterscreen, NADH absorbance; 360,000 tested, 1.2% active; in the data active = inhibition above about 30%;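 note: 0% = DMSO wells and 100% = wells lacking the enzyme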
Anthrax LF inh2: blocks Bacillus anthracis lethal factor protease | inhibition, % at 10 µM | 360,000 tested, 0.12% active | AID 588501 | P15917 | multiplex microsphere protease cleavage assay, LF; note: plate controls were buffer without enzyme for full effect and enzyme alone for no effect
Starred values were filed as active, the others as inactive; ? = inconclusive; . = no result given. Cut-off read from the data, not from the text of the source, unless noted: active = inhibition above about 30%; inconclusive = no clear call, values can overlap the other calls; inactive = below that.

SMILES | Bead autofluor | FBA Mtb inh | BoNT A protease | BoNT F protease | GDH-TPI inh | Anthrax LF inh2
CC(Oc1ccc(Br)cc1)C(=O)Nc1ccc(N2CCOCC2)cc1N1CCOCC1 (configuration not stated) | 5807 | 6 | 5 | -1 | 4 | -2
C1=C(CCNCc2ccccc2)CCCC1 | 23029* | 0 | ? | -5 | 3 | -2
Clc1ccccc1-c1nnc(-c2cccnc2)o1 | 3929 | 1 | -4 | -16 | -4 | -11
COc1cccc(C=NCCCN=Cc2cccc(OC)c2O)c1O | 3624 | -2 | -1 | -19 | -8 | -30
Cc1c(O)c(CN2CCCC2)cc2c3c(c(=O)oc12)CCC3 | 11342 | 198* | 1 | -11 | 15 | 0
CCc1cc2c(COC(=O)c3cccc(S(C)(=O)=O)c3)cc(=O)oc2cc1O | 6183 | 14 | 0 | 9 | 4 | 1
Cc1ccc(Nc2nc(N)nc(CN3CCN(c4ccccc4)CC3)n2)cc1Cl | 21461* | -3 | ? | 0 | 11 | -6
Cn1c(-c2cccc([N+](=O)[O-])c2)cnc1NCc1ccc(C#N)cc1 | 4070 | -3 | 0 | -6 | 8 | 0
O=C(c1sc2ccccc2c1Cl)N(Cc1ccccc1)C1CCS(=O)(=O)C1 (configuration not stated) | . | 3 | . | . | 8 | .
CN1C=CC=C/C1=C1\SC(=S)N(C2CCCCC2)C1=O | 21024* | -16 | ? | 3 | 11 | -4
CCOCCCN1C(=O)CN(C2CCCCCC2)C(=O)C1c1ccc(OC)cc1 (configuration not stated) | 19637* | -2 | 1 | 1 | -2 | -2
CC1CC(=O)N(CCc2ccccc2)C(=O)C1 | 2874 | 1 | 0 | -3 | 9 | 5
Cc1cccc(C(=O)NCC(=O)NC2CCC(C)CC2)c1 (configuration not stated) | . | 1 | . | . | 11 | .
Cc1cc2cc(C(c3nnnn3Cc3ccccc3)N3CCc4ccccc43)c(=O)[nH]c2cc1C (configuration not stated) | 21199* | 2 | ? | 2 | -1 | 5
CN(C)C(=O)CSc1nnc(C23CC4CC(CC(C4)C2)C3)o1 | 22684* | -5 | ? | -1 | -8 | -12
C=C(C)C(=O)Nc1cccc(C2=NOC3(C2)C[C@H](C(N)=O)N(C(=O)/C=C/C)C3)c1 (some centres not stated) | 2798 | 2 | 0 | 5 | 14 | 0
O=C(O)Cc1ccc(C(=O)c2cccs2)s1 | 3678 | -9 | 1 | -4 | 37* | -1
COC(=O)c1cccc(NC(=O)Cn2cnc3c2c(=O)n(C)c(=O)n3C)c1 | 11314 | -1 | 0 | 11 | 1 | -2
Cc1cc2c(cc1C)NC(C)CC(=O)N2 (configuration not stated) | 3886 | 0 | 0 | 2 | 0 | -9
COc1ccc(-c2ccc(SCC(=O)N3CCCC3)nn2)cc1OC | 19444* | 1 | 3 | 6 | 6 | 0
Cc1ccc(S(=O)(=O)N(CC(=O)Nc2cccc(C(F)(F)F)c2)C(=O)N2CCN(C)CC2)cc1 | 5565 | 0 | 2 | 1 | 9 | -2
C=CCOc1cccc(/C=C\c2nc(O)c([N+](=O)[O-])c(=O)[nH]2)c1 | 3867 | -5 | 0 | 0 | 18 | -2
Cc1ccc(S(=O)(=O)NCc2ccc3c(c2)cc(C)n3C)cc1 | 1200 | -1 | 81* | -110 | 15 | -74
CN(C)S(=O)(=O)c1ccc(C(=O)NCc2nnc(SCC(=O)NCc3ccco3)o2)cc1 | 4871 | 1 | 5 | 10 | 14 | 0
Cc1ccc(Nc2nc(N)nc(CN3CCN(Cc4ccc5c(c4)OCO5)CC3)n2)cc1Cl | 23185* | 0 | -1 | -5 | -6 | -4
SMILES | Bead autofluor | FBA Mtb inh | BoNT A protease | BoNT F protease | GDH-TPI inh | Anthrax LF inh2
CN(C)c1ccc(C2NCCS2)cc1 (configuration not stated) | 22912* | -3 | 0 | -3 | 26 | -4
CS(=O)(=O)Nc1ccc(C(=O)NC2CCCC2)cc1 | 20262* | -2 | 0 | -1 | -10 | -2
C=CCn1c(SCC(=O)c2c(N)n(CCC)c(=O)n(C)c2=O)nnc1-c1ccncc1 | 4111 | -3 | 0 | 4 | -3 | -3
COc1ccc(NC(=O)[C@@H](NC(=O)c2ccccc2F)C(C)C)cc1S(=O)(=O)N1CCOCC1 | 4208 | -1 | 0 | -2 | -2 | -3
COCCCN(C(=S)Nc1cc(Cl)cc(Cl)c1)C(C)c1ccccn1 (configuration not stated) | 6197 | 2 | -1 | -13 | 3 | 2
CCOC(=O)C(C(=O)OCC)C1N=C(N)N=C2Oc3ccccc3N21 (configuration not stated) | 7367 | 5 | -2 | -3 | 49* | -7
O=C(NC1CCCCC1)c1cc(C2CC2)nn1-c1ccccc1 | 3603 | 1 | -1 | -2 | -1 | 3
O=C(NC1(C(F)(F)F)N=C2SCCN2C1=O)c1ccccc1 (configuration not stated) | 24460* | 1 | -2 | -3 | 19 | -4
O=S(=O)(c1cccc2nsnc12)N1CCc2ccccc2C1 | 21361* | 0 | ? | 7 | 8 | -4
O=C1CC(NCc2ccccc2F)C(=O)N1c1ccccc1 (configuration not stated) | 16529* | 0 | -1 | -2 | 13 | -2
COc1ccc(S(=O)(=O)N(C)C[C@@H]2Oc3cc(C#CC4CCCCC4)ccc3S(=O)(=O)N([C@@H](C)CO)C[C@@H]2C)cc1 | 3246 | 2 | 0 | -2 | 16 | -7
Cn1c(=O)c2[nH]c(NN=Cc3ccc(Br)cc3)nc2n(C)c1=O | 3976 | -2 | 0 | -5 | 28 | -2
COc1cccc(OCCn2c(C)c(/C=N/n3cnnc3)c3ccccc32)c1 | 5176 | 0 | -1 | -26 | 34* | 0
CCc1ccc(CN2CCN(C(=O)Cc3ccccc3)CC2)cc1 | 3804 | -1 | -1 | -5 | -6 | -5
CCCCn1c(=O)cc(C)n(-c2ccccc2)c1=O | 4321 | 0 | 0 | 1 | -4 | 3
CC(=O)Nc1ccc(NC(=O)CSc2nnc(C)c(=O)[nH]2)cc1 | 3008 | 2 | 0 | -1 | 5 | -1
CN(C)C(CNC(=O)c1cccc(C(F)(F)F)c1)c1ccco1 (configuration not stated) | 4400 | 2 | 4 | -3 | -4 | 0
COC(=O)Cn1c(=O)c2c(nc(Br)n2CC(=O)OC)n(C)c1=O | 22104* | 0 | 3 | 2 | 2 | -3
O=C(CCCSc1nc2ccccc2[nH]1)Nc1nnc(-c2ccccc2)o1 | 22546* | 2 | ? | -1 | 10 | 1
CCOC(=O)c1ccc(NC(=O)N(CC)CC)cc1 | 20244* | -2 | ? | -1 | 4 | 1
COCCCn1c(=NC(=O)c2ccccc2)c(C#N)cc2c(=O)n3cccc(C)c3nc21 | . | 174* | . | . | -6 | .
Cc1ccc(C(=O)CN(C(=O)c2ccc(Cl)c(Cl)c2)N2C(=O)C3CCCCC3C2=O)cc1C (configuration not stated) | 20975* | 0 | ? | -3 | -5 | 0
COCCCn1c(SCC(=O)NCc2ccco2)nc2sc3c(c2c1=O)CCC3 | 19443* | 0 | 2 | 4 | 24 | -2

Screens: PubChem, several laboratories
